Data as given in article PMC5540273 (PLoS ONE, 2017).

tested on: ZAP70; settings: concentration: 1 μM, replicates: in singlicate; n = 1
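Further: KINOMEscan kinase panel screen.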

| SMILES | %Inh |
| --- | --- |
| Cl.O=C(Nc1cccc(-c2nn3ncccc3c2-c2ccnc(Nc3cccnc3)n2)c1)c1c(F)cccc1F [GSK312879] | 0% |
| Nc1nc(-c2nccs2)c(-c2ccnc3ccccc23)s1 [GW693542] | 0% |
| CN(C)CCN(C)C(=O)c1cc(-c2ccncc2)c(-c2ccc(Cl)c(O)c2)o1.Cl.Cl [SB-710397] | 35% |
| Nc1ncnc2[nH]c(-c3ccccc3)nc12 [AH5015] | 0% |
| Cc1ccc(C(=O)Nc2ccc(Nc3ccnc4cc(-c5ccccn5)ccc34)cc2O)cc1.Cl [GW440146] | 9% |
| Cc1ccc(NC(=O)Nc2cccc(Cl)c2)cc1-c1ccc(C(=O)Nc2ccncc2)cc1 [GSK1398468] | 20% |
| Fc1cccc(COc2nnc(-c3ccc4c(c3)CCO4)o2)c1 | 0% |
| COc1cccc(-c2cc(-c3c[nH]nc3-c3ccccn3)ccn2)c1 [GW680338] | 10% |
| COc1cc2ncn(-c3cc(OCC4CCCO4)c(C(N)=O)s3)c2cc1OC (stereo not drawn) [GSK204607] | 0% |
| CS(=O)(=O)c1ccc(-c2c(-c3ncn[nH]3)sc(N3CCOCC3)c2C#N)cc1 | 0% |
| Cl.NC(=O)c1cccc(Nc2nccc(Nc3ccc(Oc4cccc(Cl)c4)c(Cl)c3)n2)c1 [GW659008] | 0% |
| Cc1cccc(-c2cc(Nc3ccncc3)c3ccccc3n2)n1 [GSK223675] | 0% |
| CC1=C(C(=O)Nc2cc3cn[nH]c3cc2F)C(c2ccc(C(F)(F)F)cc2)CC(=O)N1 (stereo not drawn) [GSK429286] | 0% |
| Cc1nnc(-c2ccc3occ(-c4ccc(S(C)=O)cc4)c3c2)[nH]1 (stereo not drawn) | 0% |
| Cc1c(Cn2ccn3c(=O)cc(N4CCOCC4)nc23)cccc1C(F)(F)F [GSK2289044] | 0% |
| CC(C)(C)c1ccc(C(=O)Nc2cn3cc(-c4cccnc4)ccc3n2)cc1 | 0% |
| O=C(Nc1n[nH]c2nc(-c3nccs3)c(Br)cc12)C1CC1 [SB-742251] | 0% |
| Cc1csc(-c2nc(Nc3ccncc3)c3ccccc3n2)n1 [GW869640] | 18% |
| C[C@@H]1CCCCN1c1cc(-c2ccc3c(N)n[nH]c3c2)nc(N)n1 [GSK2258759] | 0% |
| Cc1cc(NCC(c2ccccc2)c2ccccc2)nc(NCc2ccc(C(F)(F)F)cc2)n1 [GW497681] | 7% |

tested on: T1, p38-alpha; settings: concentration: 1 μM, replicates: in singlicate; n = 1
T1 construct: gene MAPK14

| SMILES | %Inh |
| --- | --- |
| COc1cc(Nc2nccc(N3CCC(NC(=O)Nc4cc(C)ccc4C)C3)n2)cc(OC)c1OC (stereo not drawn) [GSK1379762] | 0% |
| COc1ccc(CNC(=O)NC2CCN(c3ccnc(Nc4cc(OC)c(OC)c(OC)c4)n3)C2)cc1 (stereo not drawn) [GSK1379748] | 12% |
| O=S(=O)(c1ccc(-c2ccnc3[nH]ccc23)cc1)N1CCCC1 [GSK846226] | 6% |
| Cc1cccc(-c2nc(Nc3cccc(C(N)=O)c3)c3ccccc3n2)n1 [GW876019] | 0% |
| O=C(Nc1n[nH]c2cc(-c3cccc(F)c3F)ccc12)C1CC1 [SB-733894] | 0% |
| O=C(Nc1ccc2c(c1)OCO2)NC1CCN(c2ccnc(Nc3ccc(F)cc3)n2)C1 (stereo not drawn) [GSK1379724] | 0% |
| COc1ccc2nc(-c3cccc(C)n3)nc(Nc3ccncc3)c2c1 [GSK204919] | 58% |
| Cc1ccc(-c2cc(-c3c[nH]nc3-c3ccccn3)ccn2)cc1 [GW684088] | 56% |
| O=c1cc(N2CCOCC2)nc2n(Cc3cccc(Cl)c3Cl)ccn12 [GSK2286295] | 0% |
| CCCc1ccc(S(=O)(=O)NC2CCN(c3ccnc(Nc4ccc(F)cc4)n3)C2)cc1 (stereo not drawn) [GSK1379715] | 3% |
| Cc1cccc(-c2nc(Nc3ccncc3)c3ccccc3n2)n1 [GW855857] | 16% |
| COc1cc2ncnc(Nc3ccc4nc(-c5ccccc5)[nH]c4c3)c2cc1OC.Cl [GW282450] | 1% |
| COc1ccccc1-c1ccc2c(NC(=O)C3CC3)n[nH]c2n1 [SB-711239] | 26% |
| Cl.O=C(Nc1cccc(-c2nn3ncccc3c2-c2ccnc(Nc3cccnc3)n2)c1)c1c(F)cccc1F [GSK312879] | 3% |
| Nc1nc(-c2nccs2)c(-c2ccnc3ccccc23)s1 [GW693542] | 0% |
| CN(C)CCN(C)C(=O)c1cc(-c2ccncc2)c(-c2ccc(Cl)c(O)c2)o1.Cl.Cl [SB-710397] | 82% |
| Nc1ncnc2[nH]c(-c3ccccc3)nc12 [AH5015] | 0% |

| SMILES | %Inh |
| --- | --- |
| Cc1ccc(C(=O)Nc2ccc(Nc3ccnc4cc(-c5ccccn5)ccc34)cc2O)cc1.Cl [GW440146] | 0% |
| Cc1ccc(NC(=O)Nc2cccc(Cl)c2)cc1-c1ccc(C(=O)Nc2ccncc2)cc1 [GSK1398468] | 37% |
| CSc1nn2c(=O)cc(N3CCOCC3)nc2n1Cc1cccc(C(F)(F)F)c1C [GSK2363608] | 0% |
| Fc1cccc(COc2nnc(-c3ccc4c(c3)CCO4)o2)c1 | 15% |
| COc1cccc(-c2cc(-c3c[nH]nc3-c3ccccn3)ccn2)c1 [GW680338] | 27% |
| COc1cc2ncn(-c3cc(OCC4CCCO4)c(C(N)=O)s3)c2cc1OC (stereo not drawn) [GSK204607] | 0% |
| CS(=O)(=O)c1ccc(-c2c(-c3ncn[nH]3)sc(N3CCOCC3)c2C#N)cc1 | 6% |
| Cl.NC(=O)c1cccc(Nc2nccc(Nc3ccc(Oc4cccc(Cl)c4)c(Cl)c3)n2)c1 [GW659008] | 8% |
| Cc1cccc(-c2cc(Nc3ccncc3)c3ccccc3n2)n1 [GSK223675] | 12% |
| CC1=C(C(=O)Nc2cc3cn[nH]c3cc2F)C(c2ccc(C(F)(F)F)cc2)CC(=O)N1 (stereo not drawn) [GSK429286] | 0% |
| Cc1nnc(-c2ccc3occ(-c4ccc(S(C)=O)cc4)c3c2)[nH]1 (stereo not drawn) | 13% |
| Cc1c(Cn2ccn3c(=O)cc(N4CCOCC4)nc23)cccc1C(F)(F)F [GSK2289044] | 0% |
| CC(C)(C)c1ccc(C(=O)Nc2cn3cc(-c4cccnc4)ccc3n2)cc1 | 1% |
| O=C(Nc1n[nH]c2nc(-c3nccs3)c(Br)cc12)C1CC1 [SB-742251] | 0% |
| Cc1csc(-c2nc(Nc3ccncc3)c3ccccc3n2)n1 [GW869640] | 14% |
| C[C@@H]1CCCCN1c1cc(-c2ccc3c(N)n[nH]c3c2)nc(N)n1 [GSK2258759] | 80% |
| Cc1cc(NCC(c2ccccc2)c2ccccc2)nc(NCc2ccc(C(F)(F)F)cc2)n1 [GW497681] | 7% |
